From PubChem BioAssay AID1159580 (chemical genetic matrix, 2015)
Out of some 5,500 compounds screened, about 2,000 (36%) were called active. About 18% were inconclusive and are not listed. Rule as the data show it: active = normalized growth mostly below about 0.91 (no sharp cut-off); inconclusive = no clear call, values can overlap the other calls; inactive = mostly above about 0.92. The list shows a part of the results.

Experiment: chemical genetic growth profiling, strain panel (AID 1159580);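 also: tested at 20 µM; growth read once vehicle control cultures reached saturation at 30 °C; 1 = growth at the plate median or of vehicle wells; lower values mean less growth of the strain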
Settings: growth OD

Measured: normalized growth

COC(=O)C[C@H]1C(C)(C)C2(O)OC34CC2C(=O)[C@]1(C)C3CC[C@]1(C)C4=CC(=O)O[C@H]1c1ccoc1 (some centres not stated)
inactive: S. cerevisiae deletion strains, locus YJR043C, strain POL32, active compounds read low 0.992 | S. cerevisiae deletion strains, locus YJR066W, strain TOR1, active compounds read low 0.92 | S. cerevisiae deletion strains, locus YKL009W, strain mrt4, active compounds read low 1.03 | S. cerevisiae deletion strains, locus YKL068W, active compounds read low 1.01 | S. cerevisiae deletion strains, locus YKL085W, strain MDH1 (second series), active compounds read low 1.02 | S. cerevisiae deletion strains, locus YKL085W, strain MDH1, active compounds read low 1.02 | S. cerevisiae deletion strains, locus YKL160W, strain elf1, active compounds read low 1.01 | S. cerevisiae deletion strains, locus YKL190W, strain CNB1, active compounds read low 0.994 | S. cerevisiae deletion strains, locus YKR001C, strain vps1, active compounds read low 1.01 | S. cerevisiae deletion strains, locus YKR026C, strain gcn3, active compounds read low 0.991 | S. cerevisiae deletion strains, locus YKR091W, strain srl3, active compounds read low 0.985 | S. cerevisiae deletion strains, locus YLL001W, strain dnm1, active compounds read low 1.02 | S. cerevisiae deletion strains, locus YLL026W, active compounds read low 0.998 | S. cerevisiae deletion strains, locus YLL041C, strain sdh2, active compounds read low 0.979 | S. cerevisiae deletion strains, locus YLR027C, strain aat2, active compounds read low 1 | S. cerevisiae deletion strains, locus YLR039C, strain RIC1, active compounds read low 1.05 | S. cerevisiae deletion strains, locus YLR058C, strain SHM2, active compounds read low 1 | S. cerevisiae deletion strains, locus YLR102C, strain apc9, active compounds read low 1.01 | S. cerevisiae deletion strains, locus YLR113W, strain HOG1, active compounds read low 1.01 | S. cerevisiae deletion strains, locus YLR221C, strain rsa3, active compounds read low 0.991 | S. cerevisiae deletion strains, locus YLR258W, strain gsy2, active compounds read low 0.989 | S. cerevisiae deletion strains, locus YLR262C, strain YPT6 (second series), active compounds read low 1 | S. cerevisiae deletion strains, locus YLR262C, strain YPT6, active compounds read low 1.08 | S. cerevisiae deletion strains, locus YLR268W, strain sec22, active compounds read low 0.998 | S. cerevisiae deletion strains, locus YLR320W, strain mms22, active compounds read low 0.989 | S. cerevisiae deletion strains, locus YLR342W, strain FKS1, active compounds read low 0.977 | S. cerevisiae deletion strains, locus YLR357W, strain rsc2, active compounds read low 0.999 | S. cerevisiae deletion strains, locus YLR370C, strain arc18, active compounds read low 0.967 | S. cerevisiae deletion strains, locus YLR371W, strain rom2, active compounds read low 0.998 | S. cerevisiae deletion strains, locus YLR384C, strain iki3, active compounds read low 0.975 | S. cerevisiae deletion strains, locus YLR418C, strain cdc73, active compounds read low 1.03 | S. cerevisiae deletion strains, locus YML016C, strain PPZ1, active compounds read low 1 | S. cerevisiae deletion strains, locus YML032C, strain rad52, active compounds read low 1.01 | S. cerevisiae deletion strains, locus YML120C, strain ndi1, active compounds read low 0.981 | S. cerevisiae deletion strains, locus YML124C, strain tub3, active compounds read low 1.01 | S. cerevisiae deletion strains, locus YMR058W, strain fet3, active compounds read low 0.999 | S. cerevisiae deletion strains, locus YMR078C, strain ctf18, active compounds read low 1.01 | S. cerevisiae deletion strains, locus YMR125W, strain sto1, active compounds read low 0.982 | S. cerevisiae deletion strains, locus YMR129W, active compounds read low 0.994 | S. cerevisiae deletion strains, locus YMR205C, strain PFK2, active compounds read low 1.01 | S. cerevisiae deletion strains, locus YMR223W, strain ubp8, active compounds read low 1.01 | S. cerevisiae deletion strains, locus YMR231W, strain pep5, active compounds read low 0.957 | S. cerevisiae deletion strains, locus YMR307W, strain GAS1, active compounds read low 0.93 | S. cerevisiae deletion strains, locus YNL067W, strain RPL9B, active compounds read low 1 | S. cerevisiae deletion strains, locus YNL071W, strain lat1, active compounds read low 0.989 | S. cerevisiae deletion strains, locus YNL153C, strain GIM3, active compounds read low 1.01 | S. cerevisiae deletion strains, locus YNL183C, strain NPR1, active compounds read low 0.931 | S. cerevisiae deletion strains, locus YNL209W, strain ssb2, active compounds read low 0.984 | S. cerevisiae deletion strains, locus YNL233W, strain BNI4, active compounds read low 0.985 | S. cerevisiae deletion strains, locus YNL248C, strain rpa49, active compounds read low 1 | S. cerevisiae deletion strains, locus YNL250W, strain rad50, active compounds read low 1.01 | S. cerevisiae deletion strains, locus YNL271C, strain bni1, active compounds read low 1.01 | S. cerevisiae deletion strains, locus YNL298W, strain CLA4, active compounds read low 1 | S. cerevisiae deletion strains, locus YNL307C, strain MCK1, active compounds read low 1 | S. cerevisiae deletion strains, locus YNL322C, strain KRE1 (second series), active compounds read low 0.981 | S. cerevisiae deletion strains, locus YNR049C, strain mso1, active compounds read low 0.988 | S. cerevisiae deletion strains, locus YNR052C, strain pop2, active compounds read low 1.01 | S. cerevisiae deletion strains, locus YOL006C, strain TOP1, active compounds read low 1.01 | S. cerevisiae deletion strains, locus YOL012C, strain htz1 0.65 | S. cerevisiae deletion strains, locus YOL147C, strain pex11, active compounds read low 1.01 | S. cerevisiae deletion strains, locus YOR001W, strain rrp6, active compounds read low 0.953 | S. cerevisiae deletion strains, locus YOR061W, strain CKA2, active compounds read low 1.01 | S. cerevisiae deletion strains, locus YOR069W, strain VPS5, active compounds read low 0.997 | S. cerevisiae deletion strains, locus YOR070C, strain gyp1, active compounds read low 0.992 | S. cerevisiae deletion strains, locus YOR080W, strain dia2, active compounds read low 0.988 | S. cerevisiae deletion strains, locus YOR083W, strain WHI5, active compounds read low 1.02 | S. cerevisiae deletion strains, locus YOR106W, strain vam3, active compounds read low 1.03 | S. cerevisiae deletion strains, locus YOR136W, strain idh2, active compounds read low 1.01 | S. cerevisiae deletion strains, locus YOR144C, strain elg1, active compounds read low 1.02 | S. cerevisiae deletion strains, locus YOR184W, strain ser1, active compounds read low 0.996 | S. cerevisiae deletion strains, locus YOR231W, strain MKK1, active compounds read low 1.01 | S. cerevisiae deletion strains, locus YOR265W, strain rbl2, active compounds read low 0.984 | S. cerevisiae deletion strains, locus YOR270C, strain vph1, active compounds read low 0.98 | S. cerevisiae deletion strains, locus YOR290C, strain snf2, active compounds read low 0.97 | S. cerevisiae deletion strains, locus YOR316C, strain cot1, active compounds read low 1.02 | S. cerevisiae deletion strains, locus YPL051W, strain arl3, active compounds read low 1.01 | S. cerevisiae deletion strains, locus YPL078C, strain atp4, active compounds read low 1.01 | S. cerevisiae deletion strains, locus YPL106C, strain sse1, active compounds read low 0.969 | S. cerevisiae deletion strains, locus YPL240C, strain hsp82, active compounds read low 0.988 | S. cerevisiae deletion strains, locus YPL241C, strain CIN2, active compounds read low 1 | S. cerevisiae deletion strains, locus YPL256C, strain CLN2, active compounds read low 0.942 | S. cerevisiae deletion strains, locus YPR119W, strain clb2, active compounds read low 1.01 | S. cerevisiae deletion strains, locus YPR141C, strain kar3, active compounds read low 1.01 | S. cerevisiae deletion strains, locus YPR163C, strain tif3, active compounds read low 1.01 | S. cerevisiae deletion strains, locus YPR167C, strain met16, active compounds read low 1.01 | S. cerevisiae deletion strains, strain wtn01, active compounds read low 1 | S. cerevisiae strains, strain wild type, active compounds read low 0.996
